Consider four compounds from the supplement of paper PMC7595190.

Each structure is given as a SMILES string. Unmarked numbers belong to inactive results.

The assay relates to MV4-11. Kind of assay: CellTox Green cytotoxicity fluorescence relative to DMSO vehicle (fold of vehicle RFU); higher = more cell death (loss of membrane integrity), active = 2 or more. As for the experimental part:
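Paediatric AML cell lines (MV4-11, CMK, Kasumi-1; 4x10^4 cells/well, 96-well) treated with single compounds from the Selleckchem apoptosis library at 0.01, 0.1 and 1 µM. Cytotoxicity was read with CellTox Green (RFU, Ex 485/Em 520) at 24, 48 and 72 h and normalised to the 0.1% DMSO vehicle. Normalised RFU >= 2 was taken as a successful, cell-killing treatment.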

Regarding `NS(=O)(=O)C#Cc1ccccc1` [Pifithrin-m], the “CellTox Green cytotoxicity fluorescence” value is, setting by setting: (0.01 µM, 24 h) 0.989; (0.01 µM, 48 h) 1; (0.01 µM, 72 h) 1; (0.1 µM, 24 h) 0.994; (0.1 µM, 48 h) 0.987; (0.1 µM, 72 h) 0.979. The “CellTox Green cytotoxicity fluorescence” value runs as follows: (1 µM, 24 h) 1.02; (1 µM, 48 h) 1.02; (1 µM, 72 h) 1.03.
As to `Cc1nn(C)c(COc2ccc(N3CCN(S(=O)(=O)N(C)C)CC3)cc2)c1-c1cccc2c(CCCOc3cccc4ccccc34)c(C(=O)O)n(CCN3CCOCC3)c12`, the “CellTox Green cytotoxicity fluorescence” value reads like this: (0.01 µM, 24 h) 0.991; (0.01 µM, 48 h) 0.986; (0.01 µM, 72 h) 0.981; (0.1 µM, 24 h) 1.05; (0.1 µM, 48 h) 1.1; (0.1 µM, 72 h) 1.12. Further, the “CellTox Green cytotoxicity fluorescence” value (1 µM, 24 h) was 1.15; the “CellTox Green cytotoxicity fluorescence” value (1 µM, 48 h) was 1.49; the “CellTox Green cytotoxicity fluorescence” value (1 µM, 72 h) was 1.67.
As to `C=CC(=O)N1CC(=Cc2ccc([N+](=O)[O-])cc2)C(=O)C(=Cc2ccc([N+](=O)[O-])cc2)C1`, the “CellTox Green cytotoxicity fluorescence” value is, setting by setting: (0.01 µM, 24 h) 0.967; (0.01 µM, 48 h) 0.965; (0.01 µM, 72 h) 0.983; (0.1 µM, 24 h) 1.11; (0.1 µM, 48 h) 1.66; (0.1 µM, 72 h) 1.78. Further, the “CellTox Green cytotoxicity fluorescence” value was 1.68 (1 µM, 24 h); 2.12 (active) (1 µM, 48 h); 1.92 (1 µM, 72 h).
In the case of `CC(=NNC(=S)N1CCC1)c1ccccn1`, the “CellTox Green cytotoxicity fluorescence” value reads like this: (0.01 µM, 24 h) 0.984; (0.01 µM, 48 h) 1.31; (0.01 µM, 72 h) 2.11 (active); (0.1 µM, 24 h) 0.983; (0.1 µM, 48 h) 1.53; (0.1 µM, 72 h) 2.27 (active). Also, the “CellTox Green cytotoxicity fluorescence” value reads like this: (1 µM, 24 h) 1.02; (1 µM, 48 h) 1.38; (1 µM, 72 h) 1.68.
